# Data as given in publication PMC11062922 (Nature Chemical Biology, 2023).
# Where two headings read alike, the source gives them in different places.
# Legend:
# [1] = test system: SIK2; settings: read-out: apparent Kd, n = 1
# [2] = test system: STK3; settings: read-out: apparent Kd, n = 1
substance,measurement,setting,value
Lestaurtinib,potency estimated from few doses,"[1]; compound concentrations:100 nM and 1000 nM (sheet 'Lestaurtinib' of Supplementary Table 1),run:Lestaurtinib_02584_R3,Plate:MR017",0.0534 µM
same,potency estimated from few doses,"[1]; compound concentrations:100 nM and 1000 nM (sheet 'Lestaurtinib' of Supplementary Table 1),run:Lestaurtinib_02601_R2,Plate:MR018",0.0943 µM
same,potency estimated from few doses,"[1]; compound concentrations:100 nM and 1000 nM (sheet 'Lestaurtinib' of Supplementary Table 1),run:Lestaurtinib_02601_R3,Plate:MR018",0.0402 µM
same,potency estimated from few doses,"[1]; compound concentrations:100 nM and 1000 nM (sheet 'Lestaurtinib' of Supplementary Table 1),run:Lestaurtinib_02606_R1,Plate:MR019",0.0512 µM
same,potency estimated from few doses,"[1]; compound concentrations:100 nM and 1000 nM (sheet 'Lestaurtinib' of Supplementary Table 1),run:Lestaurtinib_02606_R2,Plate:MR019",0.0456 µM
same,potency estimated from few doses,"[1]; compound concentrations:100 nM and 1000 nM (sheet 'Lestaurtinib' of Supplementary Table 1),run:Lestaurtinib_02624_R1,Plate:MR020",0.0515 µM
same,potency estimated from few doses,"[1]; compound concentrations:100 nM and 1000 nM (sheet 'Lestaurtinib' of Supplementary Table 1),run:Lestaurtinib_02624_R2,Plate:MR020",0.0495 µM
same,potency estimated from few doses,"[1]; compound concentrations:100 nM and 1000 nM (sheet 'Lestaurtinib' of Supplementary Table 1),run:Lestaurtinib_02624_R3,Plate:MR020",0.0465 µM
same,potency estimated from few doses,"[1]; compound concentrations:100 nM and 1000 nM (sheet 'Lestaurtinib' of Supplementary Table 1),run:Lestaurtinib_02724_R1,Plate:MR021",0.0739 µM
same,potency estimated from few doses,"[1]; compound concentrations:100 nM and 1000 nM (sheet 'Lestaurtinib' of Supplementary Table 1),run:Lestaurtinib_02724_R2,Plate:MR021",0.0448 µM
same,potency estimated from few doses,"[1]; compound concentrations:100 nM and 1000 nM (sheet 'Lestaurtinib' of Supplementary Table 1),run:Lestaurtinib_02724_R3,Plate:MR021",0.0505 µM
same,potency estimated from few doses,"[1]; compound concentrations:100 nM and 1000 nM (sheet 'Lestaurtinib' of Supplementary Table 1),run:Lestaurtinib_02741_R1,Plate:MR023",0.0572 µM
same,potency estimated from few doses,"[1]; compound concentrations:100 nM and 1000 nM (sheet 'Lestaurtinib' of Supplementary Table 1),run:Lestaurtinib_02741_R2,Plate:MR023",0.0713 µM
same,potency estimated from few doses,"[1]; compound concentrations:100 nM and 1000 nM (sheet 'Lestaurtinib' of Supplementary Table 1),run:Lestaurtinib_02741_R3,Plate:MR023",0.0545 µM
same,potency estimated from few doses,"[1]; compound concentrations:100 nM and 1000 nM (sheet 'Lestaurtinib' of Supplementary Table 1),run:Lestaurtinib_02748_R1,Plate:MR024",0.0488 µM
same,potency estimated from few doses,"[1]; compound concentrations:100 nM and 1000 nM (sheet 'Lestaurtinib' of Supplementary Table 1),run:Lestaurtinib_02748_R2,Plate:MR024",0.0564 µM
same,potency estimated from few doses,"[1]; compound concentrations:100 nM and 1000 nM (sheet 'Lestaurtinib' of Supplementary Table 1),run:Lestaurtinib_02748_R3,Plate:MR024",0.0516 µM
same,potency estimated from few doses,"[1]; compound concentrations:100 nM and 1000 nM (sheet 'Lestaurtinib' of Supplementary Table 1),run:Lestaurtinib_02752_R2,Plate:MR025",0.056 µM
same,potency estimated from few doses,"[1]; compound concentrations:100 nM and 1000 nM (sheet 'Lestaurtinib' of Supplementary Table 1),run:Lestaurtinib_02752_R3,Plate:MR025",0.056 µM
same,potency estimated from few doses,"[1]; compound concentrations:100 nM and 1000 nM (sheet 'Lestaurtinib' of Supplementary Table 1),run:Lestaurtinib_02765_R1,Plate:MR026",0.0497 µM
same,potency estimated from few doses,"[1]; compound concentrations:100 nM and 1000 nM (sheet 'Lestaurtinib' of Supplementary Table 1),run:Lestaurtinib_02765_R2,Plate:MR026",0.0913 µM
same,potency estimated from few doses,"[1]; compound concentrations:100 nM and 1000 nM (sheet 'Lestaurtinib' of Supplementary Table 1),run:Lestaurtinib_02766_R1,Plate:MR027",0.0433 µM
same,potency estimated from few doses,"[1]; compound concentrations:100 nM and 1000 nM (sheet 'Lestaurtinib' of Supplementary Table 1),run:Lestaurtinib_02766_R2,Plate:MR027",0.0269 µM
same,potency estimated from few doses,"[1]; compound concentrations:100 nM and 1000 nM (sheet 'Lestaurtinib' of Supplementary Table 1),run:Lestaurtinib_02768_R2,Plate:MR028",0.0451 µM
same,potency estimated from few doses,"[1]; compound concentrations:100 nM and 1000 nM (sheet 'Lestaurtinib' of Supplementary Table 1),run:Lestaurtinib_02768_R3,Plate:MR028",0.0474 µM
same,potency estimated from few doses,"[1]; compound concentrations:100 nM and 1000 nM (sheet 'Lestaurtinib' of Supplementary Table 1),run:Lestaurtinib_02795_R1,Plate:MR022",0.0597 µM
same,potency estimated from few doses,"[1]; compound concentrations:100 nM and 1000 nM (sheet 'Lestaurtinib' of Supplementary Table 1),run:Lestaurtinib_02795_R2,Plate:MR022",0.0623 µM
same,potency estimated from few doses,"[1]; compound concentrations:100 nM and 1000 nM (sheet 'Lestaurtinib' of Supplementary Table 1),run:Lestaurtinib_02795_R3,Plate:MR022",0.165 µM
same,potency estimated from few doses,"[1]; compound concentrations:100 nM and 1000 nM (sheet 'Lestaurtinib' of Supplementary Table 1),run:Lestaurtinib_02802_R1,Plate:MR029",0.0498 µM
same,potency estimated from few doses,"[1]; compound concentrations:100 nM and 1000 nM (sheet 'Lestaurtinib' of Supplementary Table 1),run:Lestaurtinib_02802_R2,Plate:MR029",0.0525 µM
same,potency estimated from few doses,"[1]; compound concentrations:100 nM and 1000 nM (sheet 'Lestaurtinib' of Supplementary Table 1),run:Lestaurtinib_02802_R3,Plate:MR029",0.0253 µM
same,potency estimated from few doses,"[1]; compound concentrations:100 nM and 1000 nM (sheet 'Lestaurtinib' of Supplementary Table 1),run:Lestaurtinib_02896_R2,Plate:MR030",0.0448 µM
same,potency estimated from few doses,"[1]; compound concentrations:100 nM and 1000 nM (sheet 'Lestaurtinib' of Supplementary Table 1),run:Lestaurtinib_03172_R1,Plate:MR031",0.0462 µM
same,potency estimated from few doses,"[1]; compound concentrations:100 nM and 1000 nM (sheet 'Lestaurtinib' of Supplementary Table 1),run:Lestaurtinib_03172_R2,Plate:MR031",0.0514 µM
same,potency estimated from few doses,"[1]; compound concentrations:100 nM and 1000 nM (sheet 'Lestaurtinib' of Supplementary Table 1),run:Lestaurtinib_03172_R3,Plate:MR031",0.0495 µM
same,potency estimated from few doses,"[1]; compound concentrations:100 nM and 1000 nM (sheet 'Lestaurtinib' of Supplementary Table 1),run:Lestaurtinib_03252_R2,Plate:MR032",0.0343 µM
same,potency estimated from few doses,"[1]; compound concentrations:100 nM and 1000 nM (sheet 'Lestaurtinib' of Supplementary Table 1),run:Lestaurtinib_03260_R1,Plate:MR033",0.0772 µM
same,potency estimated from few doses,"[1]; compound concentrations:100 nM and 1000 nM (sheet 'Lestaurtinib' of Supplementary Table 1),run:Lestaurtinib_03260_R3,Plate:MR033",0.0549 µM
same,potency estimated from few doses,"[2]; compound concentrations:100 nM and 1000 nM (sheet 'Lestaurtinib' of Supplementary Table 1),run:Lestaurtinib_02339_R1,Plate:MR001",0.0366 µM
same,potency estimated from few doses,"[2]; compound concentrations:100 nM and 1000 nM (sheet 'Lestaurtinib' of Supplementary Table 1),run:Lestaurtinib_02339_R2,Plate:MR001",0.0366 µM
same,potency estimated from few doses,"[2]; compound concentrations:100 nM and 1000 nM (sheet 'Lestaurtinib' of Supplementary Table 1),run:Lestaurtinib_02364_R1,Plate:MR002",0.0365 µM
same,potency estimated from few doses,"[2]; compound concentrations:100 nM and 1000 nM (sheet 'Lestaurtinib' of Supplementary Table 1),run:Lestaurtinib_02364_R3,Plate:MR002",0.0515 µM
